# Results: PubChem BioAssay (NCATS)
# Inconclusive results are not listed. Entries that show only a call come without a potency. A number with no mark means an inactive call. Activity calls are given as the source filed them. Unless noted, the call rests on the fitted dose curve; in most records, active means well fitted curve in the direction sought with a large enough effect; inconclusive means small, poorly fitted or top-dose-only effect, or another doubt; inactive means no such curve, though single readings can be large; an effect the other way counts as inactive or inconclusive.
# Tests used:
# [1] = Primary qHTS for small molecule stabilizers of the endoplasmic reticulum resident proteome: Secreted ER Calcium Modulated Protein (SERCaMP) assay (AID 1508630); further: potency means the concentration at half of the fitted maximal effect
# In short: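 GLuc-SERCaMP-expressing SH-SY5Y cells, pretreated 16 h with compound, are challenged with thapsigargin to empty ER calcium stores; after 4 h, coelenterazine is added directly to the medium and luminescence is imaged.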
# [2] = Cell Viability qHTS for small molecule stabilizers of the endoplasmic reticulum resident proteome (AID 1508629); conditions: cell viability counter-screen, 100 nM thapsigargin for final 4 h;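 further: human SH-SY5Y neuroblastoma cells carrying the GLuc-SERCaMP reporter; compound exposure about 46 h in total before the viability read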
# [3] = A High-Content qHTS Against Drug Library for the Identification of Small Molecules that Inhibit DYT1 Early Onset Primary Dystonia-Associated Cell Pathology (AID 1645839; calls by dose curve; further: series mostly up to about 46 µM)
# In short: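 Readout: %pathology, the punctate EGFP-TorsinA distribution from imaging, as the primary channel and cell count as the toxicity counterscreen. HEK293 Flp-In cells expressing delE TorsinA were induced with tetracycline and treated with compound for 48 h.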
# [4] = target: Cytochrome P450 2D6 (Homo sapiens) (UniProt P10635); assay: Cytochrome P450 family 2 subfamily D member 6 (CYP2D6) small molecule antagonists: luciferase biochemical (cell-free) qHTS assay (AID 1645840; active means well fitted curve in the direction sought with a large enough effect in the repeat runs; an effect the other way counts as inactive or inconclusive; further: nearly all actives have a fitted effect of over 55% in size; further: potency means the concentration at half of the fitted maximal effect)
# In short: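 P450-Glo luminescent screen: recombinant CYP2D6 enzyme–proluciferin substrate mix preincubated with compound 10 min at room temperature, then NADPH regeneration added for 1 h at room temperature. Detection reagent added for 20 min; luciferin light read as relative luminescence units.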
# [5] = target: Cytochrome P450 2C9 (Homo sapiens) (UniProt P11712); assay: Cytochrome P450 family 2 subfamily C member 9 (CYP2C9) small molecule antagonists: luciferase biochemical (cell-free) qHTS assay (AID 1645842; active means well fitted curve in the direction sought with a large enough effect in the repeat runs; an effect the other way counts as inactive or inconclusive; further: series mostly up to about 57 µM; nearly all actives have a fitted effect of over 55% in size)
# In short: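 Luminescence, after 20 min with luciferin detection reagent, reflected CYP2C9 turnover during a 1 h NADPH-driven reaction at 37C. Enzyme-substrate mix contained 0.4% bovine serum albumin and was preincubated with compound 10 min at room temperature.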
# Papain (Carica papaya) = Papain (Carica papaya) (UniProt P00784); assay: Primary qHTS assay for inhibitors of the protease papain (AID 1645873);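 further: papain turnover of Z-FR-AMC read as the AMC fluorescence gain over 10 min; series mostly up to about 50 µM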
# [6] = Primary qHTS for inhibitors of nuclear receptor binding SET domain protein 2 (NSD2) in an isogenic RCH-ACV NSD2 p.E1099K mutant (9B) (AID 1645876); further: nearly all actives have a fitted effect of over 70% in size; further: potency means the concentration at half of the fitted maximal effect
# [7] = target: Cytochrome P450 3A4 (Homo sapiens) (UniProt P08684); assay: Cytochrome P450 family 3 subfamily A member 4 (CYP3A4) small molecule antagonists: luciferase qHTS assay (AID 1645841; active means well fitted curve in the direction sought with a large enough effect in the repeat runs; an effect the other way counts as inactive or inconclusive; further: potency means the concentration at half of the fitted maximal effect; nearly all actives have a fitted effect of over 45% in size)
# In short: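 P450-Glo CYP3A4 enzyme with proluciferin substrate was preincubated with DMSO-dissolved compounds for 10 min at room temperature. NADPH regeneration solution started a 1 h reaction. Detection reagent stopped it, and luminescence was read after 20 min.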
# [8] = Primary qHTS for inhibitors of nuclear receptor binding SET domain protein 2 (NSD2) in an RCH-ACV wild type WT cells (2C) (AID 1645877); further: nearly all actives have a fitted effect of over 70% in size
# Chain of Cytochrome P450 2D6 (Homo sapiens) (P10635 whole entry, looked up): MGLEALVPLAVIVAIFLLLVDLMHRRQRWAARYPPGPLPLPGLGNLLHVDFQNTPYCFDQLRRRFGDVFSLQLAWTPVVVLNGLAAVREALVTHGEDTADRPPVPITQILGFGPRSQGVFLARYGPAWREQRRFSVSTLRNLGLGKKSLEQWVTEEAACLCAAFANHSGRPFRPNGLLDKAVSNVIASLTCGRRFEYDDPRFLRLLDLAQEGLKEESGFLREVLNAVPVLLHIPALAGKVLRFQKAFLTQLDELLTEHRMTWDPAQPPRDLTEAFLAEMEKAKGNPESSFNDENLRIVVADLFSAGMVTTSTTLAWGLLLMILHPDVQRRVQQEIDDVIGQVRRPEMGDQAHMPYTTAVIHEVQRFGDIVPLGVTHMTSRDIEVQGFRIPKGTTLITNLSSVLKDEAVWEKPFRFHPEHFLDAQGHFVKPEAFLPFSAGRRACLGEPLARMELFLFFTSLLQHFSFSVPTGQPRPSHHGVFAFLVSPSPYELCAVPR
# Chain of Cytochrome P450 3A4 (Homo sapiens) (P08684 whole entry, looked up): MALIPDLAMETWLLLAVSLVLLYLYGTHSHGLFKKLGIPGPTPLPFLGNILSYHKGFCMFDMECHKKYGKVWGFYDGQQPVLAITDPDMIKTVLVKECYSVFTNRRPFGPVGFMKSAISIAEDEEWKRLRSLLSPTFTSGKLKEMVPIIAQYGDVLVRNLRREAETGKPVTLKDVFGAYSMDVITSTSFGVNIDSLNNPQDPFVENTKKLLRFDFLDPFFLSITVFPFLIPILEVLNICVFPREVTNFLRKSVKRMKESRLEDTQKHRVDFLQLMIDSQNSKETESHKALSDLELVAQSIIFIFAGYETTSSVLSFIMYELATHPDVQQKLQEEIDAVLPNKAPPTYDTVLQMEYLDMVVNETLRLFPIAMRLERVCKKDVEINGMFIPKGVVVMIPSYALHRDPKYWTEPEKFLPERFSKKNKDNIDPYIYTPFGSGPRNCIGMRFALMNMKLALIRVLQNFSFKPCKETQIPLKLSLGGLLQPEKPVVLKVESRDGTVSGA
# Chain of Papain (Carica papaya) (P00784 whole entry, looked up, the tested form may be a part): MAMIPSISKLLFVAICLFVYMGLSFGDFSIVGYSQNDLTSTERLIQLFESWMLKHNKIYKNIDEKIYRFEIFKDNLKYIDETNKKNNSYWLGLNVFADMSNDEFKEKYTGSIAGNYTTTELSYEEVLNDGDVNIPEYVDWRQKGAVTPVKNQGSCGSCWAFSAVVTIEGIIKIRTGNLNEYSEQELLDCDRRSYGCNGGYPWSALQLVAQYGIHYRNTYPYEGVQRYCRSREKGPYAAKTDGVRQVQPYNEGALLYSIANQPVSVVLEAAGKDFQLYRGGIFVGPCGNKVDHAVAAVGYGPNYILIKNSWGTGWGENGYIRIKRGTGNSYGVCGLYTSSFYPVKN
# Chain of Cytochrome P450 2C9 (Homo sapiens) (P11712 whole entry, looked up): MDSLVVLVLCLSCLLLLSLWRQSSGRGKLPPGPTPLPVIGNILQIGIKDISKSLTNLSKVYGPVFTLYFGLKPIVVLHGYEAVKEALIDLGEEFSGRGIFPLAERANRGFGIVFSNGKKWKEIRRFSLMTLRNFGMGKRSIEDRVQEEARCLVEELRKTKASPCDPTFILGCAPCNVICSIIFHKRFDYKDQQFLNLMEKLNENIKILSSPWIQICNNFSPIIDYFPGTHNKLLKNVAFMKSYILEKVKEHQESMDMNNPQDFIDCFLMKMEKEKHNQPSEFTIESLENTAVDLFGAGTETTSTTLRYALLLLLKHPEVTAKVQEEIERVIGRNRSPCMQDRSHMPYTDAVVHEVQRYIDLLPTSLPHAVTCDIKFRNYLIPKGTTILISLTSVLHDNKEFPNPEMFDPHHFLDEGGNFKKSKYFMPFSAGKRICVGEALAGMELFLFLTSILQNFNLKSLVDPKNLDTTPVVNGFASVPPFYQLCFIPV
compound,measurement,setting,value
COc1nc(-c2ccc3c(c2)OCO3)n(-c2ccc(NC(=O)CSc3ccccc3)cc2)n1,Potency,[1],inactive
OC(CCN1CCCCC1)(c1ccccc1)C1CC2C=CC1C2 (configuration not stated),max response,[2],24.4%
same,Potency,[1],10 µM (active)
same,Potency,[3],inactive
same,Potency,[4],1.23 µM (active)
same,Potency,[5],inactive
same,Potency,Papain (Carica papaya),inactive
same,Potency,[6],inactive
CC(C=CC1=C(C)CCCC1(C)C)=CC=CC(C)=CC(=O)O,Potency,[1],inactive
O=C(C=Cc1ccc(/C=C/C(=O)Nc2ccc(C3=NCCN3)cc2)cc1)Nc1ccc(C2=NCCN2)cc1,Potency,[1],inactive
CC(c1cc2ccccc2s1)N(O)C(N)=O (configuration not stated),Potency,[1],inactive
same,Potency,[3],inactive
same,Potency,[4],inactive
same,Potency,[7],13.8 µM (active)
same,Potency,[6],inactive
same,Potency,[8],inactive
CCCS(=O)(=O)Nc1ccc(F)c(C(=O)c2c[nH]c3ncc(Cl)cc23)c1F,Potency,[1],inactive
CCOC(=O)N[C@@H]1CC[C@@H]2[C@@H](C1)C[C@H]1C(=O)O[C@H](C)[C@H]1[C@@H]2C=Cc1ccc(-c2cccc(F)c2)cn1,Potency,[1],inactive
COCC(=O)NCC=Cc1ccc2ncnc(Nc3ccc(Oc4ccc(C)nc4)c(C)c3)c2c1,Potency,[1],inactive
Cc1cc(-c2ccc(CC(=O)Nc3ccc(-c4cccnc4)cc3)cc2)ccn1,Potency,[1],inactive
Cc1cc(C=c2sc3nc4ccccc4n3c2=O)c(C)n1-c1ccccc1,Potency,[1],inactive
Cn1c(=O)c(F)c(Nc2ccc(I)cc2F)c2c(=O)n(C[C@@H](O)CO)cnc21,Potency,[1],inactive
CC(=O)NC(C)c1ccc(Oc2ccc(OC(C)C)cc2)cc1 (configuration not stated),Potency,[1],inactive
COc1ccc(-c2ccc3c(N4CCOCC4)nc(N4C[C@@H](C)O[C@@H](C)C4)nc3n2)cc1CO,max response,[2],-27.3%
same,Potency,[1],14.9 µM (active)
same,Potency,[6],662 nM (active)
same,Potency,[8],inactive
